# Experiments:
# [1] = biological target: T1, Ephrin type-B receptor 1 (Homo sapiens) (UniProt P54762); conditions: at 10 µM
# T1 sequence (whole entry): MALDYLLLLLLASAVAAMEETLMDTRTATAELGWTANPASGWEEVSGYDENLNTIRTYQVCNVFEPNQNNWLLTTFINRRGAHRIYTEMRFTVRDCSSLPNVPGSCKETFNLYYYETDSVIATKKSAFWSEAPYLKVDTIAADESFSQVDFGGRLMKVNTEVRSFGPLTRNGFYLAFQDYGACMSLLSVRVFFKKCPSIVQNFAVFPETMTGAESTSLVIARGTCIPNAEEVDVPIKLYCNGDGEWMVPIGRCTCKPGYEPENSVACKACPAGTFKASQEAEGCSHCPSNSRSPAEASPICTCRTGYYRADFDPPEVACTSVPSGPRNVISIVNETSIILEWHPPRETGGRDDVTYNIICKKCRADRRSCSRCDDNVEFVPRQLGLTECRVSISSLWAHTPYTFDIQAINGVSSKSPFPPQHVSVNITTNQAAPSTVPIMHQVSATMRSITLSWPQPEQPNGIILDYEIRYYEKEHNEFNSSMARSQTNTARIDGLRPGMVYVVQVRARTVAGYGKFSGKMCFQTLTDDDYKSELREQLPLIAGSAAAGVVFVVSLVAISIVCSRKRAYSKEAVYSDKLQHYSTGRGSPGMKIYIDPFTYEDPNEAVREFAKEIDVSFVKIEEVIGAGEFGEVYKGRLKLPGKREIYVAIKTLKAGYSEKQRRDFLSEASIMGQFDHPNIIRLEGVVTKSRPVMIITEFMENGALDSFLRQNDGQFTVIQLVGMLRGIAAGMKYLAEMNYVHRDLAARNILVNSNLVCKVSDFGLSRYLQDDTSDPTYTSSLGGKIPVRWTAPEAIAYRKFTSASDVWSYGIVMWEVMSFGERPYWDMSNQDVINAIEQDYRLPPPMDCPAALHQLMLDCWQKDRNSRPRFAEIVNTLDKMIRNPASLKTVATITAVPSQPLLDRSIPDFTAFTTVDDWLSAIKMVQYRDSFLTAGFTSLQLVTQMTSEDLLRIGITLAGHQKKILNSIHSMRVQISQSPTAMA
# [2] = biological target: T2, Ephrin type-B receptor 2 (Homo sapiens) (UniProt P29323); conditions: at 1 µM
# T2 sequence (whole entry): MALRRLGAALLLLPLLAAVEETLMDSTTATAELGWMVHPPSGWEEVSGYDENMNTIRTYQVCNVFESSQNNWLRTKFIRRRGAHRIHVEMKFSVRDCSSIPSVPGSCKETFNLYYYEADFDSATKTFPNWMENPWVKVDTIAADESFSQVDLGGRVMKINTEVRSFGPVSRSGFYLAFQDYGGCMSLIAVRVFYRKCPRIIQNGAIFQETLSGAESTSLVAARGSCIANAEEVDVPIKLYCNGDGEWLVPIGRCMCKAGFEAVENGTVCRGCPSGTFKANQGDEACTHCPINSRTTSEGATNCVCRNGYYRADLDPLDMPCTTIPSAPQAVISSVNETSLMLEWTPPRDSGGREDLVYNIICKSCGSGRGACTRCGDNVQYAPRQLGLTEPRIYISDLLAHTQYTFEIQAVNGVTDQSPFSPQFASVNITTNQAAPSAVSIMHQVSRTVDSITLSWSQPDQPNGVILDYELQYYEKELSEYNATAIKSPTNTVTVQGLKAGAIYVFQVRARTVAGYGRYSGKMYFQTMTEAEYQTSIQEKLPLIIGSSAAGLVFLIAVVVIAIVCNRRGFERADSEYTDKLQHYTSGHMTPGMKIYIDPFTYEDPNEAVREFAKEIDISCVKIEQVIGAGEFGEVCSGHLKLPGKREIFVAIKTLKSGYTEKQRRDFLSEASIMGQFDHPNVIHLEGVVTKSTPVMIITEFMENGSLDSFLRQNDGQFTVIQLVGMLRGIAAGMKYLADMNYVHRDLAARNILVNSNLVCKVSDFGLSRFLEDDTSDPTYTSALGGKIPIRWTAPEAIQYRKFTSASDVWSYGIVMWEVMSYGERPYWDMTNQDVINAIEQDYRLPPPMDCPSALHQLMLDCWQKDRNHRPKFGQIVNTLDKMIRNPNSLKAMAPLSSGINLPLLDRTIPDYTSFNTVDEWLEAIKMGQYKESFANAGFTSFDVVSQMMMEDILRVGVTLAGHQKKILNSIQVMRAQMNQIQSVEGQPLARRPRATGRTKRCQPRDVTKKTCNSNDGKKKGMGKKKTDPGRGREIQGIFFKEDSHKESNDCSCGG
# [3] = biological target: T2, Ephrin type-B receptor 2 (Homo sapiens); conditions: at 10 µM
# [4] = biological target: T3, Ephrin type-B receptor 3 (Homo sapiens) (UniProt P54753); conditions: at 1 µM
# T3 sequence (whole entry): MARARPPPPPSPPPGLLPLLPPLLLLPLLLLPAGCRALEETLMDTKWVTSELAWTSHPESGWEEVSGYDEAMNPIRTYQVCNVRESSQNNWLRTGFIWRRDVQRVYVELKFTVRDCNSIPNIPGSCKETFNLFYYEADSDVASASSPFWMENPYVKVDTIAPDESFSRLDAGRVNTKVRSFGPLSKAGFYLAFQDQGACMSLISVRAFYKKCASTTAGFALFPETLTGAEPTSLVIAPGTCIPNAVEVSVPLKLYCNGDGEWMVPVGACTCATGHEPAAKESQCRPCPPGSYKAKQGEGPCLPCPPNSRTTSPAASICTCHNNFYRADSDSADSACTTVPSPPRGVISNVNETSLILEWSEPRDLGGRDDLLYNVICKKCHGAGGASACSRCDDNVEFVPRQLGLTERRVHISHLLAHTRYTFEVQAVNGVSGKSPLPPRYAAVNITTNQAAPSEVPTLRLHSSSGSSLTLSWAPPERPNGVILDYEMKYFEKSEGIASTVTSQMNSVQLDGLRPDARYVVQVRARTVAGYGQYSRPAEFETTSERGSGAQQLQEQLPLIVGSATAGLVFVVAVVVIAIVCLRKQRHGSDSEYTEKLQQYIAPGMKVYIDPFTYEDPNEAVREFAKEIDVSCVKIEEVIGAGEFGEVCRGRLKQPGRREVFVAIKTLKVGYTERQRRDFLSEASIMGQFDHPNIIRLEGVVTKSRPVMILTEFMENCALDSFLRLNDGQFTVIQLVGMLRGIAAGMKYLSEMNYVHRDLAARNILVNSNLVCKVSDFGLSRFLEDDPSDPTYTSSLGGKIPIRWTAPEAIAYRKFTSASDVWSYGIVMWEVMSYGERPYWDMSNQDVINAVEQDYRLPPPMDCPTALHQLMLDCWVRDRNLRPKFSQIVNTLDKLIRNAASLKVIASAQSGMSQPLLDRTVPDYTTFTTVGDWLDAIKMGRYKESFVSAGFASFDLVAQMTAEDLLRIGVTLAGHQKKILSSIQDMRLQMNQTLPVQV
# [5] = biological target: T3, Ephrin type-B receptor 3 (Homo sapiens); conditions: at 10 µM
# [6] = biological target: T4, Ephrin type-B receptor 4 (Homo sapiens) (UniProt P54760); conditions: at 1 µM
# T4 sequence (whole entry): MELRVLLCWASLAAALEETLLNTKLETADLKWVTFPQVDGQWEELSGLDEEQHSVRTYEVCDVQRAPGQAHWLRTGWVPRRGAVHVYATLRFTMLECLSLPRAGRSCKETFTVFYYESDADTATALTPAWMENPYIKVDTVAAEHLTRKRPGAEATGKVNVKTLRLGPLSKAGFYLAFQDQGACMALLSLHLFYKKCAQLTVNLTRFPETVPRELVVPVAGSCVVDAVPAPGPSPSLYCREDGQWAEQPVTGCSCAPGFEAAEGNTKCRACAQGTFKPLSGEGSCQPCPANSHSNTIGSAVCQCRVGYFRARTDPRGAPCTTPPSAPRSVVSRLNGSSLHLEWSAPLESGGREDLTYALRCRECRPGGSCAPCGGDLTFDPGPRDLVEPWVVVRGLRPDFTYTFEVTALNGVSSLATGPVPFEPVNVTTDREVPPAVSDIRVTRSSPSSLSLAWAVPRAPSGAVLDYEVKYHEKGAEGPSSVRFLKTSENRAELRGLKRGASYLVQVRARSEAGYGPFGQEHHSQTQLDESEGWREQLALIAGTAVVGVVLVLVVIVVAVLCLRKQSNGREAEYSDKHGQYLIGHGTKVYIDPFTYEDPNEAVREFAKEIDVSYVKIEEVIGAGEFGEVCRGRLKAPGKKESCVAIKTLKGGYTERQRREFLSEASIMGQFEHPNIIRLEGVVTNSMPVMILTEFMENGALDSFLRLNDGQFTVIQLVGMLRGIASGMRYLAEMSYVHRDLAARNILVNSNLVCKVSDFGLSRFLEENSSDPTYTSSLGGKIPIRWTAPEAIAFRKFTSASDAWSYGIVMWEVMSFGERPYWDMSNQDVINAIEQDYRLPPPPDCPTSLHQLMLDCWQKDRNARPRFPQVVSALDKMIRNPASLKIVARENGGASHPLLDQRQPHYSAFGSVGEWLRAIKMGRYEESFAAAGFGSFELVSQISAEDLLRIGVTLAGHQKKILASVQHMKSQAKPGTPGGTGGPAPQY
# [7] = biological target: T4, Ephrin type-B receptor 4 (Homo sapiens); conditions: at 10 µM
# [8] = biological target: Receptor tyrosine-protein kinase erbB-4 (Homo sapiens) (UniProt Q15303); conditions: at 1 µM
# Receptor tyrosine-protein kinase erbB-4 (Homo sapiens), sequence (Q15303 whole entry): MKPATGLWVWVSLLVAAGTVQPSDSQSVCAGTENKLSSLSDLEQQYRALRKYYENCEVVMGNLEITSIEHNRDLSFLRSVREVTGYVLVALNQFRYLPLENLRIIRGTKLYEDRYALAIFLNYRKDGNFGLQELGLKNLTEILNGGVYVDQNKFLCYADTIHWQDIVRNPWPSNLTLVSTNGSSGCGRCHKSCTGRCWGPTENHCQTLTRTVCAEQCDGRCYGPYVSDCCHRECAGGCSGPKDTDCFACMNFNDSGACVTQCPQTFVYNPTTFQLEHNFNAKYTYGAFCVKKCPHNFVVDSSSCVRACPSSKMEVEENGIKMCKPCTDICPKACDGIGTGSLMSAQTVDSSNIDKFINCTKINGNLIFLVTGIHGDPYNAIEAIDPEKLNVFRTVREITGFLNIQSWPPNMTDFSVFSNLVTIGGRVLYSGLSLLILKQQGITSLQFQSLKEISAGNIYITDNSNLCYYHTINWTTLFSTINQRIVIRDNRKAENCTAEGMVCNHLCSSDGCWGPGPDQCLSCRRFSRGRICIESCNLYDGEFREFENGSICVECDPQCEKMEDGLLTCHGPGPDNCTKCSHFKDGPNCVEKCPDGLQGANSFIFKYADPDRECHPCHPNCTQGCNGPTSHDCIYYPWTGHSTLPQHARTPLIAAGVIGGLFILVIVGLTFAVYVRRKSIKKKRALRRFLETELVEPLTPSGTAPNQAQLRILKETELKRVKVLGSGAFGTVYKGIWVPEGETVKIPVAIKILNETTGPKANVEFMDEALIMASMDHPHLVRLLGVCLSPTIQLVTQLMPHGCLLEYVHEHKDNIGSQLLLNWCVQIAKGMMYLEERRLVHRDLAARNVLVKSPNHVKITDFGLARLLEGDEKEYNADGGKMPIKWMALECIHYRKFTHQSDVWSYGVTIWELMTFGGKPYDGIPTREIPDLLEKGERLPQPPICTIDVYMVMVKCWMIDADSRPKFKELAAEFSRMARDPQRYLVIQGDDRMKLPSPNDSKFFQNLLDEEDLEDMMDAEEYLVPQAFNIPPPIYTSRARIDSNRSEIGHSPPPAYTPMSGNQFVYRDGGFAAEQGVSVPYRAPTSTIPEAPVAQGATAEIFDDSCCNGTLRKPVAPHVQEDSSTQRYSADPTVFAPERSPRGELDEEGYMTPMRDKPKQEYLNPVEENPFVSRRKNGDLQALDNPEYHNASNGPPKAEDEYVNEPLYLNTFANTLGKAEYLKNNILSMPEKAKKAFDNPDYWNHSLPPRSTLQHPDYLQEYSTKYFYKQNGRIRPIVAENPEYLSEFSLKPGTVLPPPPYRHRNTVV
# [9] = biological target: Receptor tyrosine-protein kinase erbB-4 (Homo sapiens) (UniProt Q15303); conditions: at 10 µM
# [10] = biological target: Focal adhesion kinase 1 (Homo sapiens) (UniProt Q05397); conditions: at 1 µM
# Focal adhesion kinase 1 (Homo sapiens), sequence (Q05397 2-1052 limits assumed): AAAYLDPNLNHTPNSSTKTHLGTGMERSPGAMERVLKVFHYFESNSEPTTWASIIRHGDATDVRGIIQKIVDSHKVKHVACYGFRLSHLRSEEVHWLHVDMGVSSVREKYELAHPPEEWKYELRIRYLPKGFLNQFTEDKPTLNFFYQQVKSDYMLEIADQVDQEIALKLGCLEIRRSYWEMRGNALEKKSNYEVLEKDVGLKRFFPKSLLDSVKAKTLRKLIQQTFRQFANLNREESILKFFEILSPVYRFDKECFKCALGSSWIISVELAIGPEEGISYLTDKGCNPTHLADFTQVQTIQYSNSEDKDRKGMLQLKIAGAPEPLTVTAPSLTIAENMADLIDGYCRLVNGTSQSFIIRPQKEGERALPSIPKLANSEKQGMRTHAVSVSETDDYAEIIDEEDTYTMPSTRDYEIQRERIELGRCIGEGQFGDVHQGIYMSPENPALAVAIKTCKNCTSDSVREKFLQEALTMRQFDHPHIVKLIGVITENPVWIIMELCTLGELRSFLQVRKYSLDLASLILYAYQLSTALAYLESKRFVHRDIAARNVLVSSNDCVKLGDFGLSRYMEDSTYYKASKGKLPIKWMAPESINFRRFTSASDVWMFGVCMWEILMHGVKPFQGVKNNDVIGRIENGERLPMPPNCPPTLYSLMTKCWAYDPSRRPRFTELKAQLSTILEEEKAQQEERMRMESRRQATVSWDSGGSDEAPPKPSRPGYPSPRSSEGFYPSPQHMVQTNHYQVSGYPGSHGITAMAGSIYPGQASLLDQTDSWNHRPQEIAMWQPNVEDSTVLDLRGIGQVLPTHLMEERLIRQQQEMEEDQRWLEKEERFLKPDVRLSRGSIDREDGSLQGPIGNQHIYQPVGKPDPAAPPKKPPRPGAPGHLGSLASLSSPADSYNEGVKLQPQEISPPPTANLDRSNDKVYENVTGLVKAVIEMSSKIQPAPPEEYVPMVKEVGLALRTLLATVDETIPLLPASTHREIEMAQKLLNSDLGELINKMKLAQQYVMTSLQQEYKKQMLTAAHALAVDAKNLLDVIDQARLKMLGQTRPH
compound,measurement,setting,value
O=Nc1c(-c2c(O)[nH]c3ccccc23)[nH]c2ccccc12,residual activity,[1],13%
same,residual activity,[2],91%
same,residual activity,[3],13%
same,residual activity,[4],105% (inactive)
same,residual activity,[5],103%
same,residual activity,[6],67%
same,residual activity,[7],13%
same,residual activity,[8],107%
same,residual activity,[9],99%
same,residual activity,[10],39%
